The source of these data is ChEMBL document CHEMBL3988442, “University of Dundee, Small-Polar-MMV Screening Library” (2021).

Parameters in all cases: scale not given: direction of the effect not stated beside the values
Assay [1] has as its target Protein translocase subunit SecA (Escherichia coli (strain K12)) (UniProt P10408). In words: Assay to Identify E. coli SecA ATPase Inhibitors. It counts as functional. The conditions noted are these: 30 µM.
Assay [2] concerns the target T1, Ubiquitin-activating enzyme e1, putative (Leishmania donovani (strain BPK282A1)) (UniProt E9BSI1).
T1 sequence (whole entry): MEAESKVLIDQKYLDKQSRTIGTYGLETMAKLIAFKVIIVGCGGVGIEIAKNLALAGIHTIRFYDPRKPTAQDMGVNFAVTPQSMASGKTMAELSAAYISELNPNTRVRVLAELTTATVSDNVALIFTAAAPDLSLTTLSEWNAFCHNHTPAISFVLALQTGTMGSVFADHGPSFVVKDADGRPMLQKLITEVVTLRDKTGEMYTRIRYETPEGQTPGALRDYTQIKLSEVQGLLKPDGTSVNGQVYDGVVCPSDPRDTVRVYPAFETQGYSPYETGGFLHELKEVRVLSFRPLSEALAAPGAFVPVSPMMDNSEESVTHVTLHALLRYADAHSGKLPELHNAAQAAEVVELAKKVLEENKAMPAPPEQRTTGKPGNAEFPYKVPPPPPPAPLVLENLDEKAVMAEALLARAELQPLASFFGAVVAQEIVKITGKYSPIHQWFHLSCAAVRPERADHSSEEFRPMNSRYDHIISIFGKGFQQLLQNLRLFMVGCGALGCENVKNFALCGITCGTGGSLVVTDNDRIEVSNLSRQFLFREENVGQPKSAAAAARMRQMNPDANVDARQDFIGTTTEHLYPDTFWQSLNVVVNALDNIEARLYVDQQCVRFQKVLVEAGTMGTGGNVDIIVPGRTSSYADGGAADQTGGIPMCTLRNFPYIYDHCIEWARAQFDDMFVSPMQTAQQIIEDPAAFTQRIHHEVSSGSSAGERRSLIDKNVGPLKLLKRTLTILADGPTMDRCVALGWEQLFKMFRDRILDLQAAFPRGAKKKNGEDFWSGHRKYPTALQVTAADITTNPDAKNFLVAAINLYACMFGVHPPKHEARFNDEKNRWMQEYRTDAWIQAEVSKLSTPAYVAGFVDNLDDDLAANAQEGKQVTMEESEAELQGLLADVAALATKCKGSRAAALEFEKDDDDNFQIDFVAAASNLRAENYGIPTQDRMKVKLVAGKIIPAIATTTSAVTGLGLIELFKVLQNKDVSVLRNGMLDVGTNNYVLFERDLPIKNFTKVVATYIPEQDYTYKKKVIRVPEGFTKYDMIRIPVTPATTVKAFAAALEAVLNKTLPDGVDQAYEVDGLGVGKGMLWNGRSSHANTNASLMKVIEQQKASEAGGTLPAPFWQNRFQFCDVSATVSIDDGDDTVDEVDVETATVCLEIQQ
In words: Leishmania donovani Ubiquitin Activating Enzyme (LdE1). The format is functional. The conditions noted are these: 30 µM.

Assay [3] deals with AMP-activated protein kinase, AMPK (Homo sapiens) (UniProt P54646+O43741+P54619+Q9UGJ0+Q9Y478+Q13131+Q9UGI9). The assay is described as follows: AMP-dependent Kinase enzyme assay. An in vitro enzyme assay that detects ADP turnover that is directly proportional to AMPK activity. This uses naive AMPK that is activated during the assay with MK-8722. The format is functional. Conditions: 30 µM.

Assay [4] deals with Sialic acid-binding Ig-like lectin 9 (Homo sapiens) (UniProt Q9Y336). In words: Hs-Siglec9 ALPHAscreen SOP 20170721. Conditions: 10 µM. (Alpha assays give light when donor and acceptor beads are brought close together.)
In another assay the test system is Trypanosoma cruzi. In words: Trypanosoma cruzi phosphomannomutase and mannose-1-phosphate guanylyltransferase assay. The format is functional. Conditions: 10 µM.
Assay [5] addresses T2, Arginase-2, mitochondrial (Homo sapiens) (UniProt P78540).
T2 sequence (whole entry): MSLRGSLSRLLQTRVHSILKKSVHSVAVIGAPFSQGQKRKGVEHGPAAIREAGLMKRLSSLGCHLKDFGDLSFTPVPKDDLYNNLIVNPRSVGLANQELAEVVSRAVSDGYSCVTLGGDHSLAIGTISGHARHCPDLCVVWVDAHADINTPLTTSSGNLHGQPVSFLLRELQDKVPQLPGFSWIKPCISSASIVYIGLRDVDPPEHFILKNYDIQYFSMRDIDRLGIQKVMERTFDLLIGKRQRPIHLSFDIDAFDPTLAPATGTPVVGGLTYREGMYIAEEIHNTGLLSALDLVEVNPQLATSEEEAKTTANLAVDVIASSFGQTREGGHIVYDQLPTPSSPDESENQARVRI
In words: in vitro enzyme assay to detect the production of urea directly proportional to the activity of Arginase II. Note: in the data most compounds retested in dose-response had high values. The format is functional. The conditions noted are these: 33.3 µM.

For assay [6], the target named is T3, Proteasome subunit beta (Trypanosoma cruzi) (UniProt O96673).
T3 sequence (whole entry): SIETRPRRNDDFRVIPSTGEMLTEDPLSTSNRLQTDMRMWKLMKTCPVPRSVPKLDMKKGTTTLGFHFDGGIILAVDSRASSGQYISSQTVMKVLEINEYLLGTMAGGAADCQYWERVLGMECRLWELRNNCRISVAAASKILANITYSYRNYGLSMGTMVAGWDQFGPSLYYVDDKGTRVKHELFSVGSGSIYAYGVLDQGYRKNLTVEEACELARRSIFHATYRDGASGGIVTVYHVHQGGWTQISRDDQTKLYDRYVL
In words: Trypanosoma cruzi proteasome chymotrypsin-like activity (TcProtChymo) assay. Note: in the data most compounds retested in dose-response had high values. It counts as functional. The conditions noted are these: 9.37 µM.

The next assay is filed under the species Homo sapiens. In words: To identify inhibition of the IFN signalling (Jak-Stat) pathway via expression of an eGFP reporter gene under the control of an IFN-stimulated response element (ISRE) containing MxA promoter. Conditions: 30 µM. The format is functional. In general terms: A reporter such as luciferase makes a cellular process visible.
For assay [7], the target named is T4, Tyrosyl-tRNA synthetase, putative (Trypanosoma cruzi (strain CL Brener)) (UniProt Q4DSP6).
T4 sequence (whole entry): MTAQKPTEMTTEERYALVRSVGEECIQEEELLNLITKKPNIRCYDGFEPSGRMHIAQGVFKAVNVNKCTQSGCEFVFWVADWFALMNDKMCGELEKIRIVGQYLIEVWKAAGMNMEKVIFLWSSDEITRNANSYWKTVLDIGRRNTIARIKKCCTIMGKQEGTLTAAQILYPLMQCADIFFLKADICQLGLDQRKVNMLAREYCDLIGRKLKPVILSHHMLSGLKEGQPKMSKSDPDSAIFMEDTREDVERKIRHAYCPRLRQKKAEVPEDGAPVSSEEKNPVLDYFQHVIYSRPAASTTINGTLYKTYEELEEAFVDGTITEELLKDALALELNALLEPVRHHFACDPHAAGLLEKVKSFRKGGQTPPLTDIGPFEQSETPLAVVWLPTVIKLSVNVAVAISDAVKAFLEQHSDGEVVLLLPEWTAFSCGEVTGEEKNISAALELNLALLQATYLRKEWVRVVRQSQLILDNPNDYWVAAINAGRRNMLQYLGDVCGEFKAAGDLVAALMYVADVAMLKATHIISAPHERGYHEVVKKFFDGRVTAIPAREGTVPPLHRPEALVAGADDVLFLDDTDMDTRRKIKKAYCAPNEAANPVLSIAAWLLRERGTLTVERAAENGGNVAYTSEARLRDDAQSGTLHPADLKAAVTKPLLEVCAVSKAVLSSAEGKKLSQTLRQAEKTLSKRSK
In words: Trypanosoma cruzi tyrosyl tRNA synthetase (TcYRS) _High Tyrosine SOP. Note: in the data most compounds retested in dose-response had high values. The format is functional. The conditions noted are these: 30 µM.

Assay [8] concerns the target T4, Tyrosyl-tRNA synthetase, putative (Trypanosoma cruzi (strain CL Brener)). In words: Trypanosoma cruzi tyrosyl tRNA synthetase (TcYRS) SOP. The format is functional. The conditions noted are these: 30 µM.
Assay [9] concerns the target Chromo domain-containing protein 1 (Saccharomyces cerevisiae (strain ATCC 204508 / S288c) (Baker's yeast)) (UniProt P32657). In words: ScCHD-1 Enzyme Inhibition Assay. Note: in the data most compounds retested in dose-response had high values. It counts as functional. The conditions noted are these: 30 µM.

For some of these results: Entries with a potency or affinity are not part of this list.

Sequence of Sialic acid-binding Ig-like lectin 9 (Homo sapiens) (Q9Y336 whole entry): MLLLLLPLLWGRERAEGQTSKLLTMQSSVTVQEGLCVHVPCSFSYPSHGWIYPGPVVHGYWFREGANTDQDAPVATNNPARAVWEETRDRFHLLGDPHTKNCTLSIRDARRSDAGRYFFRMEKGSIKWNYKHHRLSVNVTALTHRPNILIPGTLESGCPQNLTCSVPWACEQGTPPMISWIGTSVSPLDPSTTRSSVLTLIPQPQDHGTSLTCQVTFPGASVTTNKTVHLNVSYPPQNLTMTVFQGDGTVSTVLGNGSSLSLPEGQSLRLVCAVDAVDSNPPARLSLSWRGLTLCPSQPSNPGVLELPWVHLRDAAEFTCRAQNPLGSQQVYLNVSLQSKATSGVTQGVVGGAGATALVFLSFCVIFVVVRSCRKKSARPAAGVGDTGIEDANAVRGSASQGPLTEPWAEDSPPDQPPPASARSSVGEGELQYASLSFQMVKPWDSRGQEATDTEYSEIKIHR
Sequence of Chromo domain-containing protein 1 (Saccharomyces cerevisiae (strain ATCC 204508 / S288c) (Baker's yeast)) (P32657 whole entry, the tested form may be a part): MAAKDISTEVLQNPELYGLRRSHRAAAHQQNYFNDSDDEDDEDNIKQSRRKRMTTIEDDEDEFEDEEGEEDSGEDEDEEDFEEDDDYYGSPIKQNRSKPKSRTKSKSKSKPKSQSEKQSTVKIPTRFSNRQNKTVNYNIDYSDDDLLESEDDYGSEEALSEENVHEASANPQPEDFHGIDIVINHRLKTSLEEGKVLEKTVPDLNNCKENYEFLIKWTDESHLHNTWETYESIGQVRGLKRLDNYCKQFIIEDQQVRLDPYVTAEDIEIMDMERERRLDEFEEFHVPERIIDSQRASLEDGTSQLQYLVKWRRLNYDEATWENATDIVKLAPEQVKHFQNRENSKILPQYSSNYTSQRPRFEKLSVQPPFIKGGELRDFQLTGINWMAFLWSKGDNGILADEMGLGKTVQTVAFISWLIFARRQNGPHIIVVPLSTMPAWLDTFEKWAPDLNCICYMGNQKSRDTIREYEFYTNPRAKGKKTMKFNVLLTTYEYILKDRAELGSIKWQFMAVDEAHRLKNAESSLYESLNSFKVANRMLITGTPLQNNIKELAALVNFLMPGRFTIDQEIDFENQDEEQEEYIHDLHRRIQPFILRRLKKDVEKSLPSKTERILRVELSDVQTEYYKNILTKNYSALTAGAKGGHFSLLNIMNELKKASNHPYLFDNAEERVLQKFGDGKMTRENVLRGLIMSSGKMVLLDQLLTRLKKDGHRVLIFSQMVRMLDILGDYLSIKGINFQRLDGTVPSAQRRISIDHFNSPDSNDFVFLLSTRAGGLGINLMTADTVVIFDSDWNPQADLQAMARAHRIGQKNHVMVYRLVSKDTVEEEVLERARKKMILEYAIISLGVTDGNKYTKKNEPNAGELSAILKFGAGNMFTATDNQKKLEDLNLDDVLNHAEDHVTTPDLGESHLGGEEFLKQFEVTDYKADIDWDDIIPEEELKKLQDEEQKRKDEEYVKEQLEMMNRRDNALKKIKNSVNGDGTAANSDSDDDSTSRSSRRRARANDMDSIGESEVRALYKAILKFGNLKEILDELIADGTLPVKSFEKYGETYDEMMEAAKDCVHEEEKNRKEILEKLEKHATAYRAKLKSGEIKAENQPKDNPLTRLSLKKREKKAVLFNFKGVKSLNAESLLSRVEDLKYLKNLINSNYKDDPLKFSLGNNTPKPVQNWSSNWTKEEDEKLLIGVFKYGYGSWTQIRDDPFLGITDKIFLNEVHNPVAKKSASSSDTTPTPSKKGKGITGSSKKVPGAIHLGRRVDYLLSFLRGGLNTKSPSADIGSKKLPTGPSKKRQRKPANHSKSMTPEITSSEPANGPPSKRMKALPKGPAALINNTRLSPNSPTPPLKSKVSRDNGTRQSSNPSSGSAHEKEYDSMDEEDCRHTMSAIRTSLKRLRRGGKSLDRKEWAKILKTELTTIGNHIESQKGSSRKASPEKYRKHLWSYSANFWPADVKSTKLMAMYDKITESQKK
Sequence of Protein translocase subunit SecA (Escherichia coli (strain K12)) (P10408 whole entry): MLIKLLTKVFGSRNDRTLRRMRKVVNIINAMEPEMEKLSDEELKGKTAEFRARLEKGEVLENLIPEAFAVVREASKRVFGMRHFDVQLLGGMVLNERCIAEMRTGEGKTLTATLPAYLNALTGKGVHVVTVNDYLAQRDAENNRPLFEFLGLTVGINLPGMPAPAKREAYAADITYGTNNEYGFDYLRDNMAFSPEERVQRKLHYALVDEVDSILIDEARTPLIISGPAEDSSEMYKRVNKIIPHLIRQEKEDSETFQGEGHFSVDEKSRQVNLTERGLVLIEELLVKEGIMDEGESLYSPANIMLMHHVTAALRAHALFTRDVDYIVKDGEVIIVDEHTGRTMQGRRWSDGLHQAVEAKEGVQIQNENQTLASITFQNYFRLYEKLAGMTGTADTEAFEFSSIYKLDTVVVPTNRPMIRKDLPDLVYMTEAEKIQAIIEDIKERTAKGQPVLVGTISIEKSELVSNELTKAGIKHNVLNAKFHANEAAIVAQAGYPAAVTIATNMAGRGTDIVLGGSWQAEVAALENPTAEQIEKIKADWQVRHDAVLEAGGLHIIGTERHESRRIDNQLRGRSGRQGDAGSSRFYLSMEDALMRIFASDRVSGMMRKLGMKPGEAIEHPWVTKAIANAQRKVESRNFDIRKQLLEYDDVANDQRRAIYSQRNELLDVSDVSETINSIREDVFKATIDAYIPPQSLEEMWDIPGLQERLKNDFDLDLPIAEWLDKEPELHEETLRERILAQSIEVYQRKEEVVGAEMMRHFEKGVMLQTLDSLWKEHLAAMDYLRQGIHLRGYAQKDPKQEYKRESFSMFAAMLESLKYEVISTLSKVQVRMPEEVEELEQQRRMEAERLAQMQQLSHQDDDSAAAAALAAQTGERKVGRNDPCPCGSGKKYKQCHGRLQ

For the molecule `Cc1ccc(CC(=O)N(C)CC2(O)CCN(c3ccccn3)C2)s1` (stereo unspecified), the Percent Effect in [1] was -3.85%; in assay [2] it was -1.35%; in assay [3] it was 12.4%; in assay [4], -1.42%; with Trypanosoma cruzi, 0.198%; in [5] it was -2.09%. For the same molecule, the Percent Effect in assay [6] is 0%; in the assay listed under Homo sapiens it was 1.85%; in [7], 4.3%; in assay [8], 6.49%; in [9], -1.65%.
Take `CC(NC(=O)NCCNc1cnccn1)c1cccs1` (stereo unspecified): the Percent Effect was -1.5% in assay [1]; 23.4% in [2]; 1.73% in assay [3]; 3.58% in assay [4]; 2.81% in the assay with Trypanosoma cruzi; 2.49% in assay [5]. Moreover, the Percent Effect is 3.21% in assay [6]; -20.8% in the assay filed under Homo sapiens; 8.74% in assay [7]; 24.4% in assay [8]; -11.5% in assay [9].
With `CC(NCc1ccc(Cl)o1)c1nnc2n1CCCC2` (stereo unspecified), the Percent Effect in assay [1] is -1.28%; in assay [2] it was 13.5%; in [3], 2.81%; in [4], 2.02%; in the assay with Trypanosoma cruzi, 0.195%; in assay [5], 11.2%. In addition, the Percent Effect is 15% in assay [6]; 24.2% in the assay listed under Homo sapiens; 6.93% in [7]; 18.3% in assay [8]; 1.09% in assay [9].
Regarding `CCS(=O)(=O)N(C)c1ccc(C(=O)N2CCCC(C)C2)cc1` (stereo unspecified), the Percent Effect in [1] was -2.45%; in assay [2] it was 4.17%; in assay [3], -4.69%; in [4] it was 15.7%; with Trypanosoma cruzi it was 3.4%; in assay [5], 0.883%. In addition, the Percent Effect is 0.351% in assay [6]; 4.06% in the assay filed under Homo sapiens; -1.05% in assay [7]; 5.13% in assay [8]; -1.93% in assay [9].
`Cc1cc(NC(=O)NCCc2cccs2)n(C)n1`: the Percent Effect in assay [1] was 0.534%; in assay [2], 4.17%; in assay [3], -1.97%; in [4] it was -7.64%; in the assay on Trypanosoma cruzi it was -8.65%; in assay [5], 4.42%. Besides, the Percent Effect in assay [6] is 23.3%; in the assay listed under Homo sapiens, -9.88%; in [7] it was 0%; in assay [8], 5.13%; in assay [9], -0.833%.
Consider `CCCNC(=O)CCNC(=O)Cc1nc(-c2ccco2)oc1C`, for which the Percent Effect is -3.29% in assay [1]; 2.67% in [2]; -1.47% in assay [3]; 12.8% in assay [4]; -5.16% in the assay on Trypanosoma cruzi; 4.69% in [5]. Also, the Percent Effect was 13.2% in assay [6]; 8.33% in the assay listed under Homo sapiens; 3.83% in assay [7]; 8.64% in assay [8]; -3.56% in [9].
Turning to `Cc1noc(C(C)N2CCN(CCC(=O)N3CCCCC3)CC2)n1` (stereo unspecified), the Percent Effect in assay [1] was -2.79%; in assay [2] it was 10.5%; in assay [3] it was -2.48%; in [4], 3.61%; with Trypanosoma cruzi, 4.19%; in assay [5], -16.6%. The Percent Effect is 9.68% in assay [6]; 21.2% in the assay filed under Homo sapiens; 3.19% in assay [7]; 15.6% in assay [8]; -5.47% in [9].
On to `CS(=O)(=O)N1CCOCC2(CN(Cc3ccsc3)CCO2)C1` (stereo unspecified), for which the Percent Effect in assay [1] was -4.51%; in assay [2], 5.48%; in assay [3], -1.43%; in [4] it was 5.15%; in the assay with Trypanosoma cruzi, 7.14%; in assay [5], -4.39%. In addition, the Percent Effect in assay [6] is 8.82%; in the assay filed under Homo sapiens, 10.5%; in assay [7], 5.21%; in assay [8], 6.17%; in assay [9], -0.73%.
Take `CC(C)c1nccn1CCCNC(=O)c1ccc(N(C)C)nc1`: the Percent Effect in assay [1] was -2.99%; in assay [2], 8%; in assay [3], -4.43%; in [4] it was 14%; in the assay on Trypanosoma cruzi, 3.21%; in assay [5], 13.5%. The Percent Effect in assay [6] is 6.97%; in the assay filed under Homo sapiens, 13.7%; in [7] it was 1.64%; in assay [8], 8.64%; in [9], -5.17%.
Take `Cc1cc(CNC(=O)N2CCN(c3nc(C)c(C)s3)CC2)no1`: the Percent Effect is -9.13% in [1]; 18.9% in assay [2]; -4.31% in assay [3]; 31.4% in [4]; 9.18% in the assay on Trypanosoma cruzi; 45% in assay [5]. Further, the Percent Effect is 17.2% in assay [6]; 14% in the assay listed under Homo sapiens; 8.91% in [7]; 15.8% in assay [8]; -4.46% in assay [9].
For `Cn1cc(C(=O)NCc2cn3c(n2)CN(Cc2ccccn2)CC3)cn1`, the Percent Effect in [1] was -7.16%; in assay [2] it was 2.7%; in [3], 4.33%; in assay [4] it was -3.43%; with Trypanosoma cruzi, 2.73%; in assay [5] it was 2.08%. For the same molecule, the Percent Effect in assay [6] is -0.254%; in the assay listed under Homo sapiens, -6.36%; in assay [7] it was 6.93%; in assay [8], 8.54%; in assay [9], -1.37%.
